This is an account of results in article PMC5700166.

Test in all cases: protein-binding microarray (PBM); PBM: ~300 nM protein, 6 mM HEPES pH 7.8, 80 mM KCl, 0.5 mM EDTA, 0.5 mM EGTA, 6% glycerol, 35 ng/ul poly-dIdC, 1% milk, 1 h, room temperature; Ap Aiptasia and Nv Nematostella (sea anemones) / Co Capsaspora / Aq Amphimedon (sponge) / Dm Drosophila / Hu human; RHD is the Rel homology domain; high values mean tight binding
What all share (conditions): dsDNA, one strand shown

In one assay the target is T1, GST-Ap-NF-kB RHD (Exaiptasia pallida (Aiptasia), UniProt A0A913YAJ5 2-422).
T1 sequence: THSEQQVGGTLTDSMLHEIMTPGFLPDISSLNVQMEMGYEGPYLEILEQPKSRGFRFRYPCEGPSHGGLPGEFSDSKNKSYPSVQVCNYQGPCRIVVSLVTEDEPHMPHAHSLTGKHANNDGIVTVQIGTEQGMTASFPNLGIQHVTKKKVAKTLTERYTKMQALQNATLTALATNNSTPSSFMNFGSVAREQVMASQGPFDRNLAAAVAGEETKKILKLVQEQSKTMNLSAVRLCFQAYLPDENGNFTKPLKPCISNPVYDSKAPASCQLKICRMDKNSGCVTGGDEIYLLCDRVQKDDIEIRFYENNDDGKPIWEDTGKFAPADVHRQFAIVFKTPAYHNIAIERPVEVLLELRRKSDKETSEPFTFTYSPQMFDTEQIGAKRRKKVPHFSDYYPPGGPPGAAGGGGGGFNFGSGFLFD

The target in assay [1] is T2, GST-Nv-NF-kB (Cys allele) (Nematostella vectensis, UniProt E5G601 2-411).
T2 sequence: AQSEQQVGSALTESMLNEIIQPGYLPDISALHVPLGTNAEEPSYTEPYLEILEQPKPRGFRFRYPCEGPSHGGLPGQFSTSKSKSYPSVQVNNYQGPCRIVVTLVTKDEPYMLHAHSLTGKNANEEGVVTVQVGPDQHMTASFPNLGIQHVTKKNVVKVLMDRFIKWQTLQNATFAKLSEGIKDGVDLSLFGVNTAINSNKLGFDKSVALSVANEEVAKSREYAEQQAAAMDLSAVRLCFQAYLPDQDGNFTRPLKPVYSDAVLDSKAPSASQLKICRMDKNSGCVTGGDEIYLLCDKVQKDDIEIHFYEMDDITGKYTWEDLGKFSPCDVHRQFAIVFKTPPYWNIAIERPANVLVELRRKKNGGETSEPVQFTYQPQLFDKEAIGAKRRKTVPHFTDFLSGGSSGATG

For another assay, the target named is T3, GST-Co-NF-kB (Capsaspora owczarzaki, UniProt F1ARL5 200-546).
T3 sequence: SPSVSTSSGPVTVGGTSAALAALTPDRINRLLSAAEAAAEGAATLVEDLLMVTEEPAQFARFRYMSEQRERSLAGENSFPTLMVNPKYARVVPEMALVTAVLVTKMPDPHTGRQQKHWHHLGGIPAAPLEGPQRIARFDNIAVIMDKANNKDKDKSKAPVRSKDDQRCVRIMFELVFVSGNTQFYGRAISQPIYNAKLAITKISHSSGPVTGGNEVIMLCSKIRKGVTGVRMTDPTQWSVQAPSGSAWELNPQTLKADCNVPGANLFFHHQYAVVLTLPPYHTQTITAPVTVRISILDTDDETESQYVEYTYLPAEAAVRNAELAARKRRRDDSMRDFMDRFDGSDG

The target in the next assay is T4, GST-Dm-Relish (Drosophila melanogaster, UniProt Q94527 99-473).
T4 sequence: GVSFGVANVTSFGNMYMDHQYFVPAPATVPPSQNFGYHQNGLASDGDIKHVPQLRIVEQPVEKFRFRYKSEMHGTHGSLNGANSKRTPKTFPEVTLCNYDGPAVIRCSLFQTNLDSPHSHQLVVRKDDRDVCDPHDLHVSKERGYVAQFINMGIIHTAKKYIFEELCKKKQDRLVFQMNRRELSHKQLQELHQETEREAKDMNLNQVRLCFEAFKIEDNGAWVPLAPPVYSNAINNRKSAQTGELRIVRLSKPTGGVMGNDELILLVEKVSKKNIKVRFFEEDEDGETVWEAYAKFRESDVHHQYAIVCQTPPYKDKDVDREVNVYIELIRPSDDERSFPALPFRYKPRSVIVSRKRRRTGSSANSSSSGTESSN

In another assay the target is T5, GST-Aq-NF-kB (Amphimedon queenslandica, UniProt A9Y5G7 2-389).
T5 sequence: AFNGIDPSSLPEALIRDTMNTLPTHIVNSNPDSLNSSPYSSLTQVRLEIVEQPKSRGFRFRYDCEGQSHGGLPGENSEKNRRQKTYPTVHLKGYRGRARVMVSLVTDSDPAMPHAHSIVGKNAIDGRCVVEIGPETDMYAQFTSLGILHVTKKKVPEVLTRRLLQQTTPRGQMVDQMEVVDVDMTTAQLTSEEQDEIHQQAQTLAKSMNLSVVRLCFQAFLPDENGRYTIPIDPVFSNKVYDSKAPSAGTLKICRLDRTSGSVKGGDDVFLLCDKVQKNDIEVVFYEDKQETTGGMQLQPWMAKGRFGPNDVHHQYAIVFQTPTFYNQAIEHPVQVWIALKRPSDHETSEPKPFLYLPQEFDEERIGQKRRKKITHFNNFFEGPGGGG

On to “CCGATTAACATCAAAATTCCCGGTGATGTTAATCGGGTCTTGATTCGCTTGACGCTGCTG”, for which the binding signal worked out at 4.57 z-score with GST-Ap-NF-kB RHD; 5.96 z-score in assay [1]; 5.57 z-score with GST-Co-NF-kB; 6.54 z-score with GST-Dm-Relish; 5.5 z-score in the assay with GST-Aq-NF-kB.
With “CCGATTAACATCAACCACCCCCTTGATGTTAATCGGGTCTTGATTCGCTTGACGCTGCTG”, the binding signal stood at 3.52 z-score with GST-Ap-NF-kB RHD; 3.02 z-score in assay [1]; 2.25 z-score with GST-Co-NF-kB; 2.48 z-score with GST-Dm-Relish; 3.83 z-score with GST-Aq-NF-kB.
In the same order, the values of “CCGATTAACATCAGGGGGTTAACTGATGTTAATCGGGTCTTGATTCGCTTGACGCTGCTG” are 5.36 z-score, 3.73 z-score, 2.64 z-score, 8.09 z-score and 5.06 z-score.
For “CCGATTAACATCAGGAATACCCATGATGTTAATCGGGTCTTGATTCGCTTGACGCTGCTG”, in that order: 4.37 z-score, 4.62 z-score, 1.39 z-score, 4.16 z-score and 4.54 z-score.
In the same order, the values of “CCGATTAACATCACGGGGGGTAATGATGTTAATCGGGTCTTGATTCGCTTGACGCTGCTG” are 4.02 z-score, 2.73 z-score, 6.28 z-score, 3.64 z-score and 3.77 z-score.
For the sequence “CCGATTAACATCAGGGTATTCCATGATGTTAATCGGGTCTTGATTCGCTTGACGCTGCTG”, the binding signal with GST-Ap-NF-kB RHD turned out to be 3.89 z-score; in assay [1] it was 4.62 z-score; in the assay with GST-Co-NF-kB, 1.19 z-score; in the assay with GST-Dm-Relish it was 5.81 z-score; with GST-Aq-NF-kB, 4.83 z-score.
As for “CCGATTAACATCACGGTACTTCCTGATGTTAATCGGGTCTTGATTCGCTTGACGCTGCTG”, the binding signal was determined as 2.38 z-score with GST-Ap-NF-kB RHD, 2.66 z-score in assay [1], 7.59 z-score in the assay with GST-Dm-Relish and 2.93 z-score with GST-Aq-NF-kB.
Regarding “CCGATTAACATCAAAAATTGCCCTGATGTTAATCGGGTCTTGATTCGCTTGACGCTGCTG”, the binding signal was 1.25 z-score in the assay with GST-Ap-NF-kB RHD; 1.84 z-score in assay [1]; 1.78 z-score with GST-Co-NF-kB; 1.5 z-score in the assay with GST-Dm-Relish; 2.99 z-score in the assay with GST-Aq-NF-kB.
Take “CCGATTAACATCAGGAGTTTACCTGATGTTAATCGGGTCTTGATTCGCTTGACGCTGCTG”: the binding signal with GST-Ap-NF-kB RHD came out at 1.12 z-score; in assay [1], 1.18 z-score; with GST-Dm-Relish it was 3.24 z-score; in the assay with GST-Aq-NF-kB it was 2.87 z-score.
On to “CCGATTAACATCAGGGATTCTCATGATGTTAATCGGGTCTTGATTCGCTTGACGCTGCTG”, for which the binding signal came to 2.96 z-score in the assay with GST-Ap-NF-kB RHD, 1.8 z-score in assay [1], 2.59 z-score in the assay with GST-Dm-Relish and 2.67 z-score in the assay with GST-Aq-NF-kB.
Turning to “CCGATTAACATCAGGGAGATACCTGATGTTAATCGGGTCTTGATTCGCTTGACGCTGCTG”, the binding signal in the assay with GST-Ap-NF-kB RHD was 4 z-score; in assay [1] it was 4.81 z-score; in the assay with GST-Co-NF-kB, 1.64 z-score; with GST-Dm-Relish, 4.25 z-score; with GST-Aq-NF-kB it was 7.69 z-score.
For the sequence “CCGATTAACATCAGGGACTTACCTGATGTTAATCGGGTCTTGATTCGCTTGACGCTGCTG”, the binding signal with GST-Ap-NF-kB RHD stood at 5.1 z-score; in assay [1] it was 7 z-score; with GST-Dm-Relish, 7.96 z-score; with GST-Aq-NF-kB it was 8.29 z-score.
Regarding “CCGATTAACATCAGAAAATTACCTGATGTTAATCGGGTCTTGATTCGCTTGACGCTGCTG”, the binding signal was 2.06 z-score with GST-Ap-NF-kB RHD, 3.89 z-score in assay [1], 4.45 z-score in the assay with GST-Dm-Relish and 3.25 z-score with GST-Aq-NF-kB.
For “CCGATTAACATCACGGGACATACTGATGTTAATCGGGTCTTGATTCGCTTGACGCTGCTG”, in that order: 1.83 z-score, 1.3 z-score, 1.8 z-score and 2.17 z-score.
Regarding “CCGATTAACATCAGGGGCTGTACTGATGTTAATCGGGTCTTGATTCGCTTGACGCTGCTG”, the binding signal with GST-Ap-NF-kB RHD is 2.83 z-score; in assay [1] it was 3.09 z-score; with GST-Dm-Relish, 3.56 z-score; with GST-Aq-NF-kB, 4.35 z-score.
Take “CCGATTAACATCAGGGAACCCCATGATGTTAATCGGGTCTTGATTCGCTTGACGCTGCTG”: the binding signal was 3.95 z-score with GST-Ap-NF-kB RHD; 2.07 z-score in assay [1]; 1.54 z-score with GST-Co-NF-kB; 10.5 z-score with GST-Dm-Relish; 4.59 z-score with GST-Aq-NF-kB.
For “CCGATTAACATCAGAAAATCCCATGATGTTAATCGGGTCTTGATTCGCTTGACGCTGCTG”, in that order: 4.49 z-score, 4.29 z-score, 1.54 z-score, 7.07 z-score and 4.36 z-score.
In the same order, the values of “CCGATTAACATCAGGGATCCCCATGATGTTAATCGGGTCTTGATTCGCTTGACGCTGCTG” are 7.26 z-score, 4.8 z-score, 3.74 z-score, 9.65 z-score and 4.64 z-score.
For “CCGATTAACATCAGGGCTTTACCTGATGTTAATCGGGTCTTGATTCGCTTGACGCTGCTG”, the binding signal in the assay with GST-Ap-NF-kB RHD was determined as 1.07 z-score; in assay [1], 2.29 z-score; with GST-Dm-Relish, 5.69 z-score; in the assay with GST-Aq-NF-kB, 3.97 z-score.
Take “CCGATTAACATCACGGCAATCCCTGATGTTAATCGGGTCTTGATTCGCTTGACGCTGCTG”: the binding signal was determined as 1.5 z-score with GST-Ap-NF-kB RHD, 1.21 z-score in assay [1], 2.64 z-score with GST-Dm-Relish and 2.66 z-score in the assay with GST-Aq-NF-kB.
In the same order, the values of “CCGATTAACATCAAAAAAATACCTGATGTTAATCGGGTCTTGATTCGCTTGACGCTGCTG” are 1.95 z-score, 2.83 z-score, 5.83 z-score and 3.53 z-score.
In the same order, the values of “CCGATTAACATCACGGTATTTCCTGATGTTAATCGGGTCTTGATTCGCTTGACGCTGCTG” are 1.56 z-score, 1.37 z-score, 3.77 z-score and 4.59 z-score.
For the sequence “CCGATTAACATCACCCGATTCCCTGATGTTAATCGGGTCTTGATTCGCTTGACGCTGCTG”, the binding signal was 2.55 z-score with GST-Ap-NF-kB RHD; 2.62 z-score in assay [1]; 2.5 z-score in the assay with GST-Co-NF-kB; 1.62 z-score with GST-Dm-Relish; 2.54 z-score with GST-Aq-NF-kB.
As for “CCGATTAACATCAAAATTTCACCTGATGTTAATCGGGTCTTGATTCGCTTGACGCTGCTG”, the binding signal with GST-Ap-NF-kB RHD was 1.14 z-score; in assay [1], 2.14 z-score; with GST-Dm-Relish, 2.34 z-score; with GST-Aq-NF-kB, 1.7 z-score.
“CCGATTAACATCACGGAGTTCCCTGATGTTAATCGGGTCTTGATTCGCTTGACGCTGCTG”: the binding signal worked out at 2.6 z-score with GST-Ap-NF-kB RHD; 1.63 z-score in assay [1]; 1.53 z-score with GST-Co-NF-kB; 5 z-score in the assay with GST-Dm-Relish; 4.63 z-score in the assay with GST-Aq-NF-kB.
On to “CCGATTAACATCAGGGAATTAACTGATGTTAATCGGGTCTTGATTCGCTTGACGCTGCTG”, for which the binding signal with GST-Ap-NF-kB RHD worked out at 2.83 z-score; in assay [1], 4.33 z-score; in the assay with GST-Co-NF-kB, 2.63 z-score; in the assay with GST-Dm-Relish, 4.07 z-score; in the assay with GST-Aq-NF-kB, 5.19 z-score.
For “CCGATTAACATCAGAAATCCCACTGATGTTAATCGGGTCTTGATTCGCTTGACGCTGCTG”, in that order: 2.54 z-score, 2.54 z-score, 1.65 z-score, 5.45 z-score and 2.41 z-score.
For “CCGATTAACATCAGGAGAACCCCTGATGTTAATCGGGTCTTGATTCGCTTGACGCTGCTG”, in that order: 4 z-score, 3.59 z-score, 1.26 z-score, 3.65 z-score and 5.68 z-score.
Turning to “CCGATTAACATCACGGGACTTCCTGATGTTAATCGGGTCTTGATTCGCTTGACGCTGCTG”, the binding signal was 5.89 z-score with GST-Ap-NF-kB RHD, 6.03 z-score in assay [1], 7.87 z-score with GST-Dm-Relish and 6.21 z-score in the assay with GST-Aq-NF-kB.
